Laboratory results taken from PubChem BioAssay AID463173 (ICCB-Longwood Screening Facility, Harvard Medical School, 2010).
The campaign covered roughly 52,000 compounds. About 4,300 (8.3%) were called active. The sample holds actives, similar compounds and a random draw of the others, so the mix is not that of the screen. No stated cut-off is given here; in the data, active means survival mostly below about 52% (no sharp cut-off); inactive means mostly above about 56%.

System: DeltatarO mutant
Test: S. aureus survival, RN4220 and DeltatarO strains – OD600, teichoic acid synthesis inhibitors, primary screen (AID 463173)
Settings: S. aureus RN4220 wild type/DeltatarO growth, OD600, 18 h, hits give low values, screened at 18.75 µg/mL (by protocol)

Compound	survival
CCN(c1ccc(OC)cc1)S(=O)(=O)c1ccc2[nH]c(=O)ccc2c1	79% (inactive)
Cc1oc(C(=O)O)cc1CN1CCCC1	100% (inactive)
CCCOc1ccc(-c2nc(SCC(=O)c3ccc(Cl)cc3)n[nH]2)cc1	187% (inactive)
OC(CNCc1ccccn1)COc1ccc(OCC(O)CNCc2ccccn2)cc1 (stereo unspecified)	96% (inactive)
COc1ccc(/C=C/C(=O)Nc2ccc(Cl)c(Cl)c2)cc1OC	18% (active)
COc1cc(C(=O)Nc2ccc(OCc3cc(=O)n4ccc(C)cc4n3)cc2)cc(OC)c1OC	8% (active)
COc1ccccc1N1CCN(CCCNC(=O)c2cnn(-c3cccc(Cl)c3)c2C2CCN(C(=O)OC(C)(C)C)CC2)CC1	87% (inactive)
CCc1ccccc1N1CC(c2nc3ccccc3n2Cc2cccc(C)c2)CC1=O (stereo unspecified)	66% (inactive)
Oc1c(C(Nc2ccccn2)c2ccccc2F)ccc2cccnc12 (stereo unspecified)	102% (inactive)
O=C(O)c1ccc2oc(=O)n(Cc3ccccc3)c2c1	94% (inactive)
Cc1cccc(CCNC(=O)c2nn(C)c3c2CSc2ccccc2-3)c1	77% (inactive)
COc1ccc(/C=C/C(=O)Nc2ccc3nc(N4CCCCC4)cc(C)c3c2)cc1OC	43% (active)
COc1cccc(C2C=C(c3ccc(C)c(C)c3)Nc3nnnn32)c1OC (stereo unspecified)	72% (inactive)
Cc1cccc(CSc2nc(=O)c3c(n2C)NC(=O)CC3c2cccc(O)c2)c1 (stereo unspecified)	46% (inactive)
O=C(Cn1c(C(=O)NCc2ccco2)cc2sccc21)c1ccccc1	92% (inactive)
CCC(Cn1nnc2ccccc2c1=O)NC(=O)Nc1cccc(Cl)c1 (stereo unspecified)	39% (active)
COc1ccc(CCNC(=O)c2ccc3c(c2)CCN3S(=O)(=O)c2ccccc2)cc1	44% (active)
Cc1ccccc1OCC(=O)Nc1sc2c(c1C(=O)OC(C)C)CCCC2	77% (inactive)
CC(=O)N1c2c(cc(Br)cc2S(=O)(=O)Nc2ccc(OC(F)(F)F)cc2)CC1C (stereo unspecified)	66% (inactive)
Cc1cc(C)c2c(=O)c3c(oc2c1)C(=O)N(CCCOC(C)C)C3c1ccccc1F (stereo unspecified)	67% (inactive)
O=S(=O)(Nc1ccc(-c2ccc(N3CCCC3)nn2)cc1)c1ccc(Cl)cc1	102% (inactive)
CCc1nnc2c3ccccc3nc(Nc3ccc(C(C)=O)cc3)n12	78% (inactive)
COc1cccc(NC(=O)C(Cc2ccccc2)N2Cc3ccccc3C2=O)c1 (stereo unspecified)	66% (inactive)
Cc1ccsc1CN(C(=O)COc1ccccc1Cl)C1CCS(=O)(=O)C1 (stereo unspecified)	86% (inactive)
CCCCCC[N+]1(CCO)CCOCC1	81% (inactive)
CCc1ccccc1NC(=O)c1nn(-c2ccc(C)cc2)c(=O)c2c1c1ccccc1n2C	140% (inactive)

Compound	survival
CCOC(=O)c1cnc2c(ccc3ccccc32)c1Nc1ccccc1O	69% (inactive)
O=C(NCCn1cc(SCc2ccccc2)c2ccccc21)c1cccs1	54% (active)
Cc1ccc(/C=C/c2onc(C)c2S(=O)(=O)N2CCC(C(=O)N3CCN(c4cc(C)ccc4C)CC3)CC2)cc1	87% (inactive)
CC(CNC(=O)CCCn1c(=O)c2cccn2c2ccccc21)c1ccccc1 (stereo unspecified)	47% (inactive)
Cc1nn2c(C)c(C(=O)N3CCN(c4ccc(Cl)cc4)CC3)cnc2c1-c1ccc(F)cc1	88% (inactive)
O=C(NCC(c1cccnc1)N1CCc2ccccc21)C(=O)Nc1ccccc1F (stereo unspecified)	101% (inactive)
CCOC(=O)c1c(NC(=O)C2c3ccccc3Oc3ccccc32)sc2c1CCC(CC)C2 (stereo unspecified)	52% (inactive)
CCCCN(CC)C(=O)CSc1nc2n[nH]c(C)c2c(=N)n1-c1cccc(OC)c1	109% (inactive)
Clc1ccccc1CNc1nc2ccccc2c2nc(-c3cccnc3)nn12	86% (inactive)
COC(=O)c1c(NC(=O)c2cccs2)sc2c1C(C(=O)OC)CC2 (stereo unspecified)	94% (inactive)
COc1ccccc1-c1noc(-c2ccc(NC3CCCC3)c([N+](=O)[O-])c2)n1	43% (active)
Cc1ccc(-n2nc(C)c3c(C(=O)NCc4ccc(F)cc4)cc(C)nc32)cc1	83% (inactive)
O=C(NCc1cccc(Br)c1)C1CCCCN1S(=O)(=O)c1ccc(F)cc1 (stereo unspecified)	89% (inactive)
COc1ccc(-c2nc(S(=O)(=O)c3ccccc3)c(N3CCC(C)CC3)o2)cc1	74% (inactive)
CCn1c(CN2CCCCC2)nc2cc(NC(=O)c3ccc([N+](=O)[O-])cc3)ccc21	90% (inactive)
Oc1ccc(Nc2nc(-c3ccc(Cl)cc3)nc3ccccc23)cc1	3% (active)
CCOc1ccccc1NC(=O)COc1cccc2c(=O)n(CCOC)ccc12	70% (inactive)
Clc1nc(Cl)nc(OCCCOc2nc(Cl)nc(Cl)n2)n1	94% (inactive)
COc1ccccc1OCc1nnc(SCC(=O)N(C)C)o1	52% (inactive)
O=C(NCc1ccccc1F)c1ccc(CSc2nc3cccnc3n2Cc2ccccc2)cc1	75% (inactive)
O=C(NCc1ccc2c(c1)CCN2C(=O)c1ccccc1)Nc1cccc(C(F)(F)F)c1	123% (inactive)
O=C(CCSCc1ccccc1Cl)NCc1ccc(F)cc1Cl	8% (active)
Cn1nnnc1SCCCNCc1ccc(-c2ccc(Br)cc2)o1	32% (active)
Cc1ccc(S(=O)(=O)Nc2cc3c(cc2C)n(C)c(=O)c(=O)n3C)cc1	-2% (active)
COc1cc(NC(=O)CSc2nc3ncccc3o2)cc(OC)c1	64% (inactive)
